Common to all, as to assay: NCI-60 one-dose screen, 48 h (100 = growth as untreated, 0 = no growth, -100 = all killed)
What all share (settings): 10 µM unless noted

For assay [1], the system named is HCT-15 colon.
The subject of assay [2] is HT29 colon.
In assay [3] the test system is SNB-19 CNS.
In assay [4] the test system is U251 CNS.
For assay [5], the system named is PC-3 prostate.
Assay [6] relates to SK-MEL-5 melanoma.
Assay [7] concerns UACC-62 melanoma.
In assay [8] the test system is LOX IMVI melanoma.
The subject of assay [9] is SK-MEL-28 melanoma.
Assay [10] concerns SNB-75 CNS.

About 83,000 compounds went through this panel and 20% of them were active in at least one assay; those are over-represented in the sample as a whole.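 Negative percent growth values reflect cell death: -40 means 40% of the cells present at the start died, and -100 means all died.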 A number with no mark means an inactive call. Activity calls are given as the source filed them. Rule for the calls: active = growth percent below 10; inactive = the rest.

As to `CC(C)=CCC/C(C)=C/C=N\N=C(/N)N[N+](=O)[O-]`, the growth was 97.6% in assay [1]; 97.6% in assay [2]; 99.2% in assay [3]; 93.5% in [4]; 97.6% in [5]; 98.8% in assay [6]. The growth is 95.6% in assay [7], 94.8% in assay [8] and 114% in [9].
Consider `NC(=O)C(Br)c1ccccc1` (stereo not drawn), for which the growth in assay [1] is 58%; in assay [2], 86.2%; in assay [3], 90.6%; in [4], 86.8%; in [5] it was 94.3%; in [6], 82.9%. The growth is 88% in assay [7], 56.8% in assay [8] and 97.2% in [9].
For the molecule `CC1=C(CCCNS(C)(=O)=O)C2=C(C)C3(CC3)[C@@](C)(O)C(=O)C2=C1`, the growth in assay [1] was 4.29% (active); in assay [2], -2.04% (active); in assay [3], 8.19% (active); in assay [4], 1.79% (active); in assay [5], 6.58% (active); in assay [6], -89.8% (active). Besides, the growth in [7] was -52.7% (active); in [8] it was 2.21% (active); in [9], -28.4% (active).
Turning to `COC(C(=O)[C@@H](O)[C@@H](C)O)[C@@H]1Cc2cc3cc(O[C@H]4C[C@@H](O[C@H]5C[C@@H](O)[C@H](O)C(C)O5)[C@H](O)C(C)O4)c(C)c(O)c3c(O)c2C(=O)[C@H]1O[C@H]1C[C@@H](O[C@H]2C[C@@H](O[C@H]3C[C@@H](O)[C@@H](O)C(C)O3)[C@@H](O)C(C)O2)[C@H](O)C(C)O1` (stereo partly drawn), the growth in [1] was 47.7%; in assay [2] it was -11.9% (active); in [3] it was 11.7%; in assay [4], 1.11% (active); in assay [5] it was 21.6%; in assay [6], -49.2% (active). The growth was -52.2% (active) in [7], -10.6% (active) in assay [8] and -9.88% (active) in assay [9].
As for `Clc1ccc(N2COOC3(OOC2)C2CC4CC(C2)CC3C4)cc1`, the growth in assay [1] was 64%; in assay [2] it was 60%; in [3], 74.3%; in assay [4] it was 28.4%; in assay [5] it was 53.7%; in [6], 55.5%. Further, the figures for the growth in assay [7], in [8] and in assay [9] were 39.4%, -83.1% (active) and 103%, respectively.
Turning to `N/C(=N/N=C/c1ccncc1)N[N+](=O)[O-]`, the growth in assay [1] is 97.3%; in assay [2], 101%; in assay [10] it was 96%; in assay [5], 97.9%; in assay [6], 103%; in assay [7] it was 97.3%. Besides, the growth in assay [8] is 95.5%; in assay [9], 110%.
For the molecule `Fc1ccc(N2COOC3(OOC2)C2CC4CC(C2)CC3C4)cc1`, the growth in assay [1] was 88.6%; in assay [2], 102%; in [3], 95.5%; in assay [4], 97.1%; in assay [5], 90.4%; in [6], 101%. Also, the figures for the growth in assay [7], in [8] and in assay [9] were 76.5%, -82.2% (active) and 100%, respectively.
As for `O=C1C=C2C(=CCOC2O)O1` (stereo not drawn), the growth was -8.81% (active) in [1]; -24.3% (active) in assay [2]; 84.1% in assay [3]; 74.8% in [4]; 33.9% in assay [5]; 78.7% in assay [6]. The growth was -14.2% (active) in assay [7], 1.42% (active) in assay [8] and 37.7% in [9].
Turning to `COc1cc(/C=C/[N+](=O)[O-])cc(OC)c1`, the growth was -44.5% (active) in assay [1]; -25.6% (active) in [2]; 24.6% in assay [3]; -50.9% (active) in [4]; -25.4% (active) in assay [5]; 8.23% (active) in [6]. In addition, the growth in assay [7] was 2.61% (active); in assay [8], -93.9% (active); in assay [9], -16.9% (active).
`COC(=O)[C@H](C[C@H](Cc1ccccc1)NC(=O)c1csc([C@@H](C[C@H](C(C)C)N(C)C(=O)[C@@H](NC(=O)[C@H]2CCCCN2C)C(C)C)OC(C)=O)n1)NC(=O)OCc1ccccc1`: the growth was 13.6% [8.5 µM] in assay [1]; -2.9% [8.5 µM] (active) in assay [2]; 16.3% [8.5 µM] in [3]; 14.6% [8.5 µM] in [4]; 32.4% [8.5 µM] in assay [5]; -13.3% [8.5 µM] (active) in assay [6]. The growth in assay [7] was 23.8% [8.5 µM]; in [8] it was 13.8% [8.5 µM]; in assay [9] it was -69.7% [8.5 µM] (active).
As for `O=C(O)c1c(Cl)n(Cc2ccc(O)cc2)c2ccc(O)cc12`, the growth in assay [1] is 118%; in assay [2], 110%; in assay [10], 80.6%; in assay [5], 72.4%; in assay [6], 85.8%; in [7], 98.9%. Moreover, the values for the growth in assay [8] and in [9] were 98.8% and 100%, respectively.
As for `O=C(CCl)c1ccc([N+](=O)[O-])o1`, the growth in [1] was -86.6% (active); in [2] it was -14.3% (active); in assay [3], 75.4%; in [4] it was 7.98% (active); in [5], -23.8% (active); in assay [6], 62.8%. Also, the growth in [7] was 33%; in assay [8], -81.8% (active); in assay [9] it was -64.6% (active).
As for `CCN1C(=O)C(=C/C=C/c2ccccc2)C(=O)N(CC)C1=O`, the growth in assay [1] is 62.6%; in assay [2] it was 66%; in [3], 69.9%; in assay [4] it was 54.9%; in assay [5], 61.7%; in [6], 89.8%. For the same molecule, the growth in assay [7] was 79%; in [8], 17%; in assay [9], 104%.
As for `O=C1CC2(CC3(Cl)C(Cl)=C(Cl)C2(Cl)C3(Cl)Cl)C(=O)O1` (stereo not drawn), the growth was 113% in assay [1]; 113% in assay [2]; 89.4% in assay [10]; 107% in [4]; 102% in assay [6]; 112% in [7]. Also, the growth in assay [9] was 112%.
As for `Cc1sc2c(c1C)C(c1ccc(Cl)cc1)=N[C@@H](CC(=O)OC(C)(C)C)c1nnc(C)n1-2`, the growth in [1] is 12.9%; in assay [2] it was 18%; in assay [3], 45.4%; in assay [4], 52.4%; in assay [5], 53.3%; in assay [6], 21.1%. For the same molecule, the growth is 26.9% in assay [7], 7.81% (active) in assay [8] and 38.4% in [9].
On to `COc1ccc(Nc2ccc([N+](=O)[O-])cc2[N+](=O)[O-])cc1CN(CCCl)CCCl`, for which the growth in [1] was 27.7%; in [2] it was 13.2%; in [3], 22.3%; in assay [4] it was 29.6%; in assay [5], 46.8%; in assay [6] it was 57.2%. Further, the growth is 12.1% in [7], 3.66% (active) in assay [8] and 73.6% in [9].
Regarding `O=[N+]([O-])/C=C\c1ccc(Cl)c(Cl)c1`, the growth in [1] was 26.1%; in [2], -40.4% (active); in [3], 61.5%; in assay [4], 19.3%; in assay [5], 70.1%; in [6], 56.3%. In addition, the results for the growth in [7], in assay [8] and in assay [9] were 58.9%, -30.7% (active) and 89.7%, respectively.
Consider `CCCCN(CCCC)P(=O)(Oc1ccccc1)Oc1ccccc1`, for which the growth in assay [1] was 68.1%; in assay [2], 39.1%; in [3], 60.1%; in [4], 53.1%; in assay [5], 38.6%; in assay [6], 67%. Also, the growth in assay [7] was 60.1%; in [8], 67.7%; in [9] it was 94.1%.

The record behind these values is PubChem BioAssay (NCI).
